# Test results: PubChem BioAssay
# “And” between values parts separate entries of the source, which are not always exact repeats. Identical values can stand only once. The source made the active and inactive calls. Cut-off read from the data, not from the text of the source, unless noted: active = inhibition above about 80%; inactive = the rest.
# What was measured:
# [1] = test system: F380Y; assay: modulators of BK channel variants, profiling panel, selectivity assay, cell-based, U2OS BacMam, thallium flux, beta subunits (AID 1259406;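 active = thallium flux through the channel raised or lowered by more than 3 SD from vehicle-only wells, actives on both sides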;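 note: initial slope of Thallos dye fluorescence rise after thallium is added; log ratio against the mean of 0.3% DMSO vehicle wells on the same plate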); conditions: at 30 µM
# [2] = test system: F380Y/beta1; assay: as above; conditions: at 30 µM
# [3] = UWB1.289 ovarian carcinoma cell growth inhibition, synergistic combos for chromothripsis tumors, BGB or cisplatin combos (AID 1671456); conditions: UWB1.289 ovarian carcinoma cells, stronger effect = higher value;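 note: cells exposed to compound for four days; 0% = vehicle DMSO and 100% = killing by high DMSO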
# [4] = LFS_MB_2R medulloblastoma cell growth inhibition, synergistic combos for chromothripsis tumors, cisplatin combos (AID 1671457); conditions: LFS_MB_2R medulloblastoma cells, stronger effect = higher value;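 note: cells exposed to compound for four days before readout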
# [5] = MDA-MB-436 breast carcinoma cell growth inhibition, synergistic combos for chromothripsis tumors, BGB or cisplatin combos (AID 1671458; call rule not given here;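 note: cells exposed for 96 hours; 0% = vehicle DMSO and 100% = killing by high DMSO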); conditions: MDA-MB-436 breast carcinoma growth inhibition, drug combinations, stronger effect = higher value
# [6] = UWB1.289_BRCA1 ovarian cancer growth, cell-based, BGB or cisplatin combinations (AID 1671459); conditions: UWB1.289 BRCA1 ovarian carcinoma, drug combinations, stronger effect = higher value
# [7] = human astrocyte viability loss, single and combined drugs, cytotoxicity control for chromothriptic childhood tumor combination screen, cell-based, BGB or cisplatin IC20 combos (AID 1671460); conditions: Human astrocytes, drug combinations, stronger effect = higher value;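 note: cells exposed to compounds for 96 hours before viability readout; 0% = vehicle and 100% = killing control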
# [8] = growth inhibition of BT084 medulloblastoma cells, cell-based, ICGC_MB145, cisplatin and BGB IC40 combos (AID 1671461); conditions: drug combinations, stronger effect = higher value;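 note: cells exposed to drugs for 96 hours; 0% = vehicle DMSO and 100% = high DMSO full killing control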
# [9] = growth inhibition of RCMB18 medulloblastoma cells, cell-based, cisplatin and BGB IC40 combos (AID 1671462); conditions: stronger effect = higher value;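 note: cells exposed to compound for four days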
# [10] = growth inhibition of CRL1545 osteosarcoma cells, cell-based, cisplatin and BGB IC20 combos (AID 1671464); conditions: stronger effect = higher value;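 note: cells exposed to compound for 96 hours before readout; 0% = vehicle DMSO and 100% = high DMSO killing control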
# [11] = measured here: inhibition with BGB combination, at 0.05 µM
# [12] = measured here: inhibition with cisplatin combination, at 0.05 µM
# [13] = measured here: combination with cisplatin, at 0.5 µM
# [14] = measured here: combination with cisplatin, at 5 µM
# [15] = measured here: BGB combination, at 0.5 µM
# [16] = measured here: BGB combination, at 5 µM
# [17] = measured here: cisplatin combination, at 0.5 µM
# [18] = measured here: cisplatin combination, at 5 µM
# [19] = BGB combination, concentration series, at 5 µM
# [20] = cisplatin combination, concentration series, at 5 µM
# [21] = measured here: combo with BGB IC20, at 0.5 µM
# [22] = measured here: combo with cisplatin IC20, at 0.5 µM
# [23] = cisplatin combination, at 0.5 µM
# [24] = measured here: BGB IC40 combination 0.05 uM, at 0.05 µM
# [25] = measured here: BGB IC40 combination, at 0.05 µM
# [26] = measured here: with BGB IC20 combination, at 0.5 µM
# [27] = measured here: with cisplatin IC20 combination, at 0.5 µM
compound,measurement,setting,value
CC(C)(C)NC(=O)[C@@H]1CN(Cc2cccnc2)CCN1C[C@@H](O)C[C@@H](Cc1ccccc1)C(=O)N[C@H]1c2ccccc2C[C@H]1O,log fold change Tl+ flux,[1],-0.012 (inactive)
same,log fold change Tl+ flux,[2],-0.0545 (inactive)
Cc1nccn1CC1CCc2c(c3ccccc3n2C)C1=O (stereo not given),log fold change Tl+ flux,[1],0.0107 (inactive) and 0.024 (inactive)
same,log fold change Tl+ flux,[2],0.000378 (inactive) and -0.0486 (inactive)
O=C(O)CCCCCCCC(=O)O,inhibition,[3]; at 0.5 µM,-13.5% (inactive)
same,inhibition,[3]; [11],-19.6%
same,inhibition,[3]; [12],-0.85%
same,inhibition,[4]; at 0.5 µM,-13.9% (inactive)
same,inhibition,[4]; [13],-13.8%
same,inhibition,[4]; [14],-48.8%
same,inhibition,[5]; at 0.5 µM,-29.2% (inactive)
same,inhibition,[5]; [15],-23.3%
same,inhibition,[5]; [16],-29%
same,inhibition,[5]; [17],-37.4%
same,inhibition,[5]; [18],-23.5%
same,inhibition,[6]; [19],-15.5%
same,inhibition,[6]; at 0.5 µM,-19.3% (inactive)
same,inhibition,[6]; [20],-16.1%
same,inhibition,[7]; at 0.5 µM,-11.4% (inactive)
same,inhibition,[7]; [21],-13.8%
same,inhibition,[7]; [22],-20%
same,inhibition,[8]; at 0.5 µM,-17.8% (inactive)
same,inhibition,[8]; [23],-4.5%
same,inhibition,"[8]; cisplatin combination, at 5 µM",-12.5%
same,inhibition,[8]; [24],4.07%
same,inhibition,"[8]; single agent, at 5 µM",-1.2%
same,inhibition,[9]; at 0.5 µM,-9.8% (inactive)
same,inhibition,"[9]; cisplatin combo, at 5 µM",-40.4%
same,inhibition,[9]; [25],-4.46%
same,inhibition,[9]; [13],-13.4%
same,inhibition,"[9]; single agent, at 5 µM",-26.4%
same,inhibition,[10]; at 0.5 µM,-28.2% (inactive)
same,inhibition,[10]; [26],-60.3%
same,inhibition,[10]; [27],-14.7%
same,inhibition,"[10]; single agent, at 0.05 µM",-52%
same,inhibition,"[10]; single agent, at 5 µM",-52.1%
CNNCc1ccc(C(=O)NC(C)C)cc1,inhibition,[3]; at 0.5 µM,13% (inactive) and 7.15% (inactive)
same,inhibition,[3]; [11],3.19% and 1.17%
same,inhibition,[3]; [12],22.9% and 3.56%
same,inhibition,[4]; at 0.5 µM,14.1% (inactive) and 0.23% (inactive)
same,inhibition,[4]; [13],6.63% and -1.71%
same,inhibition,[4]; [14],15.9% and -32.2%
same,inhibition,[5]; at 0.5 µM,0.31% (inactive) and -0.08% (inactive)
same,inhibition,[5]; [15],1.37% and 5.96%
same,inhibition,[5]; [16],-3.48% and 5.4%
same,inhibition,[5]; [17],0.65% and -2.59%
same,inhibition,[5]; [18],-3.21% and 0.056%
same,inhibition,[6]; [19],-3.07% and 11.5%
same,inhibition,[6]; at 0.5 µM,8.92% (inactive) and 4.36% (inactive)
same,inhibition,[6]; [20],2.73% and 5.28%
same,inhibition,[7]; at 0.5 µM,-1.46% (inactive) and -4.45% (inactive)
same,inhibition,[7]; [21],4.04% and -5.12%
same,inhibition,[7]; [22],-5.05% and -7.38%
same,inhibition,[8]; at 0.5 µM,9.13% (inactive) and -8.81% (inactive)
same,inhibition,[8]; [23],-8.59% and 0.014%
same,inhibition,"[8]; cisplatin combination, at 5 µM",13.7% and 11%
same,inhibition,[8]; [24],8.15% and 2.42%
same,inhibition,"[8]; single agent, at 5 µM",-0.995% and -8.33%
same,inhibition,[9]; at 0.5 µM,5.59% (inactive) and 7.58% (inactive)
same,inhibition,"[9]; cisplatin combo, at 5 µM",1.81% and -25.8%
same,inhibition,[9]; [25],-9.15% and -22.9%
same,inhibition,[9]; [13],38.1% and 9.89%
same,inhibition,"[9]; single agent, at 5 µM",-25.5% and 7.57%
same,inhibition,[10]; at 0.5 µM,-9.96% (inactive) and 0.27% (inactive)
same,inhibition,[10]; [26],-28.2% and -29.3%
same,inhibition,[10]; [27],-2.5% and 13.1%
same,inhibition,"[10]; single agent, at 0.05 µM",-6% and -6.52%
same,inhibition,"[10]; single agent, at 5 µM",-28.8% and -29%
same,log fold change Tl+ flux,[1],-0.0305 (inactive)
same,log fold change Tl+ flux,[2],0.0168 (inactive)
